The list is not random: actives were taken first. Their share in the collection is about 1.6%.
KCNQ2 enhance – potentiators of rat KCNQ2 potassium channel. Potassium voltage-gated channel subfamily KQT member 2 (Rattus norvegicus), O88943. CHO-K1 KCNQ2, FluxOR thallium flux fluorescence; active compounds read high. B-score at 10 µM. 0.54% of 310,000 active. AID 2239, 2010;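 active = fluorescence ratio B-score at least 3 SD of library B-scores, with initial fluorescence B-score within 3 of them, cut at about 5.3 in these data; same plate scores as AID 2156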;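 note: B-score of peak minus minimum over baseline fluorescence ratio after K+ and Tl+ stimulus; positive B-score means potentiation of KCNQ2 with more thallium influx and brighter signal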
KCNQ2 block – rat KCNQ2 potassium channel inhibitors, primary screen, cell-based, CHO-K1, FluxOR thallium flux, B-score. B-score at 10 µM. 1.1% of 310,000 active. Potassium voltage-gated channel subfamily KQT member 2 (Rattus norvegicus), O88943. 20 min; active compounds read low;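 active = fluorescence ratio B-score at most minus 3 library SDs, with starting brightness B-score within 2 library SDs, cut at about -5.5 in these data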
Kir21 confirm – mouse Kir2.1 channel blockers, retest, confirmation, cell-based, FluxOR thallium flux, duplicate | shares compounds with KCNQ2 enhance | Tl flux remaining, % of negative control (active compounds read low), % at 10 µM | 41% of 2,300 active | Kir2.1-expressing cells, FluxOR thallium flux fluorescence; active compounds read low;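 active = Primary-screen hit whose thallium flux fell at least 3 control SD below untreated wells in both duplicates, with normal baseline fluorescence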;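 note: 0% = blank wells without stimulus and 100% = stimulated no-compound controls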
Target sequence (P35561 whole entry, looked up): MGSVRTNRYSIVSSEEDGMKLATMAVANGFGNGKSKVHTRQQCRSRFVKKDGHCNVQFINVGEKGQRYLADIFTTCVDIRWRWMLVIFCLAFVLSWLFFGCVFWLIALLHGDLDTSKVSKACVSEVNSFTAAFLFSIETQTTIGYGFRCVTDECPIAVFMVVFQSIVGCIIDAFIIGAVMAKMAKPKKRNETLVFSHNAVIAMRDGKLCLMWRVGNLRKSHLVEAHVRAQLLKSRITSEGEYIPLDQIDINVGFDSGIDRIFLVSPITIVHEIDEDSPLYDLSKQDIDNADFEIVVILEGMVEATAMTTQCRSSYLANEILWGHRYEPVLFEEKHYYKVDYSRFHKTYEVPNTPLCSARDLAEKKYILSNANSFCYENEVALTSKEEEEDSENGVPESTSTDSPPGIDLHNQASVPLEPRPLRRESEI
HEK293 ctr – parental HEK293 activity in Kir2.1 inhibitor counter-screen; parental HEK293 cells, FluxOR thallium flux fluorescence; 0% = unstimulated blank wells; shares compounds with KCNQ2 enhance; FluxOR signal as % of negative control (100 = no effect), % at 10 µM; 19% of 2,300 active;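 active = dye signal at least 3 control SD above or below untreated wells in both duplicates, raw fluorescence within 3, either direction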;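 note: percent is based on the flux ratio of peak minus minimum fluorescence over baseline F0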
* marks the source's active call; other numbers are inactive results.

What do the screens show for `COc1cccc(CN(C)C(=O)c2cc(COc3c(F)cccc3F)on2)c1`?
KCNQ2 block: inactive

What do the screens show for `O=C(CCC(=O)N1CCOc2ccc(Cl)cc21)NCCCN1CCC(Cc2ccccc2)CC1`?
KCNQ2 block: inactive; Kir21 confirm: inactive; HEK293 ctr: inactive

How did COc1ccc(/C=N/NC(=O)c2cccc(Br)c2)cc1COc1ccccn1 do in these assays?
KCNQ2 block: inactive

What do the screens show for `COc1ccc(Nc2c3c(nc4ccccc24)CCC3)cc1`?
KCNQ2 block: inactive; Kir21 confirm: 42%*; HEK293 ctr: inactive

What do the screens show for `CCOc1c(Br)cc(C(=O)N2CCCN(C)CC2)cc1OC`?
KCNQ2 block: inactive

How did COc1ccc(CNCCC(c2ccc(OC)cc2)c2ccccc2OC)cc1 (centres undefined) do in these assays?
KCNQ2 block: inactive; Kir21 confirm: 38%*; HEK293 ctr: inactive

Results for Cn1c(-c2ccc3c(c2)OCO3)cnc1NCc1ccccc1 ?
KCNQ2 block: inactive; Kir21 confirm: 30%*; HEK293 ctr: inactive

How did CCOc1cc(CNCc2cccnc2)cc(Br)c1OCC(N)=O do in these assays?
KCNQ2 enhance: 1.2; KCNQ2 block: inactive

Results for CNc1ccccc1C(=O)OC(C)C(=O)Nc1ccc(Cl)cn1 (centres undefined) ?
KCNQ2 enhance: 0.65; KCNQ2 block: inactive

Results for Cn1cnc([N+](=O)[O-])c1S(=O)(=O)c1ccc(Cl)cc1 ?
KCNQ2 block: inactive; Kir21 confirm: 70%*; HEK293 ctr: 68%*

What do the screens show for `COC(=O)c1cn(C(=O)c2cc(C)cc(C)c2)c2ccccc12`?
KCNQ2 enhance: 1.2; KCNQ2 block: inactive

How did Cc1ccc(NC(=O)C(OC(=O)c2cc(C)oc2C)c2ccccc2)cc1 (centres undefined) do in these assays?
KCNQ2 block: inactive

Results for COc1ccc(/C=C2/SC(=S)N(NS(=O)(=O)c3ccccc3)C2=O)cc1 ?
KCNQ2 enhance: 3.5; KCNQ2 block: inactive

Results for O=C(COC(=O)C12CC3CC(CC(O)(C3)C1)C2)NCCc1ccc(Cl)cc1 ?
KCNQ2 block: inactive

How did C=CCN(c1ccc(C(=O)NCCCn2ccnc2)cc1)S(C)(=O)=O do in these assays?
KCNQ2 block: inactive

What do the screens show for `CCCCn1c(N)c(N(CC(C)C)C(=O)c2ccco2)c(=O)[nH]c1=O`?
KCNQ2 block: inactive

How did C=CCNC(=S)Nc1c(N)n(C)c(=O)n(C)c1=O do in these assays?
KCNQ2 enhance: 1.8; KCNQ2 block: inactive

How did CC(C)(C)OC(=O)N1CCC[C@H]1c1nnc(SCc2c(Cl)cccc2Cl)o1 do in these assays?
KCNQ2 block: inactive

Results for Cc1cccc(CSc2nnc(CCNC(=O)OC(C)(C)C)o2)c1 ?
KCNQ2 block: inactive; Kir21 confirm: 33%*; HEK293 ctr: inactive

Results for Cc1ccc(OCCCSc2ncccn2)cc1C ?
KCNQ2 block: inactive

What do the screens show for `COc1ccc(S(=O)(=O)N2CCCOC2CNC(=O)C(=O)NC2CCCC2)cc1` (centres undefined)?
KCNQ2 block: inactive

Results for CCN=C1SC(CC(=O)NCc2ccccc2)C(=O)N1CC (centres undefined) ?
KCNQ2 block: inactive

What do the screens show for `CC(=O)Nc1cccc(OCC(=O)Nc2sccc2C(N)=O)c1`?
KCNQ2 enhance: 1.7; KCNQ2 block: inactive
